Source: PubChem BioAssay
Values joined by “and” are separate entries in the source; they are usually repeats but may differ in a detail not shown here. Equal entries are not always repeated. Active and inactive are the calls of the source.

Legend:
Albumin (Bos taurus) = Albumin (Bos taurus) (UniProt P02769); assay: compounds binding labelled BSA control protein – biochemical, small-molecule microarray, Alexa647 label, 635/667 nm fluorescence, artefact control for SMM control protein annotation, profiling panel (AID 1118); settings: BSA-A647 binding, fluorescence 635 nm, higher = more signal;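 note: score merges 667 nm emission intensity and signal-to-noise per printed compound spot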
[1] = probe aXIP binding to arrayed compounds – biochemical, NeuroSMM set, 635/667 nm fluorescence, primary screen (AID 1119); settings: small-molecule microarray, higher = more signal, called active from +8 up or from −8 down;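 note: probe is the protein aXip251-270 applied at 1 µg/mL to compound-printed slides; binding of probe to printed compounds measured as 667 nm fluorescence plus signal to noise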
[2] = probe aNOTCH3 binding on compound microarray – biochemical, small-molecule microarray, 635/667 nm fluorescence, primary screen (AID 1120); settings: higher = more signal;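 note: probe is a biotin-tagged antibody raised against NOTCH3 rather than NOTCH3 protein; score merges spot fluorescence near 667 nm with spot signal to noise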
[3] = probe aNOTCH2 binding on compound microarray – biochemical, small-molecule microarray, 635/667 nm fluorescence, primary screen (AID 1121); settings: higher = more signal;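 note: score merges feature fluorescence read at 667 nm with its signal to noise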
[4] = target: Carbonic anhydrase 2 (Homo sapiens) (UniProt P00918); assay: compounds binding carbonic anhydrase 2 – biochemical, small-molecule microarray, Alexa647-labelled CAII, profiling panel (AID 1122); settings: CAII-A647 binding fluorescence, higher = more signal
[5] = COS7 lysate on small-molecule microarray, probe aHis, 635 nm (AID 1123); settings: COS7 cell lysate, fluorescence, higher = more signal;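 note: z-score combines 667nm fluorescence intensity with signal-to-noise per printed compound spot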
[6] = probe aLAP1 signal on lysate-treated microarray – cell lysate, small-molecule microarray, COS7 lysate, primary screen (AID 1124); settings: probe aLAP1, fluorescence, higher = more signal;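 note: lysate comes from COS7 cells expressing LAP1 and is applied at 0.3 µg/mL; score merges spot fluorescence near 667 nm with signal-to-noise over triplicate slides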
Sam68 (KHDRBS1) = assay: compounds binding KHDRBS1 protein – biochemical, small-molecule microarray, 635 nm fluorescence, primary screen (AID 1125); settings: higher = more signal;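 note: score merges 667 nm channel intensity with signal to noise over triplicate slides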
[7] = tested on: Chordin-like protein 2 (CHRDL2); assay: compounds binding chordin-like 2 – biochemical, small-molecule microarray, 635 nm fluorescence, primary screen (AID 1126); settings: fluorescence 635 nm, higher = more signal;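 note: printed compound slides probed with Chrdl2 protein at 4 µg/mL for 1 h at 4 C; score merges 667 nm emission intensity with signal to noise over three replicate slides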
[8] = target: Concanavalin-A (Canavalia ensiformis) (UniProt P02866); assay: compounds binding concanavalin A lectin – biochemical, small-molecule microarray, Alexa647 label, 635 nm, artefact control for SMM control protein annotation, primary screen (AID 1127); settings: ConA-A647 binding fluorescence, higher = more signal;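 note: z combines 667 nm emission intensity with signal-to-noise across three replicate slides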
[9] = compounds binding Alexa647 anti-His antibody – biochemical, small-molecule microarray, 635 nm fluorescence, artefact control for SMM control protein annotation, primary screen (AID 1128); settings: higher = more signal;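 note: score merges feature fluorescence with signal-to-noise for each printed compound spot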
[10] = tested on: Human papillomavirus type 1a E7 protein (residues 1-88); assay: HPV1a E7 small-molecule binders, primary screen, biochemical, small-molecule microarray, residues 1-88, 635 nm (AID 1129); settings: small-molecule microarray binding, fluorescence 635 nm; higher = more signal
[11] = target: Focal adhesion kinase 1 (Homo sapiens) (UniProt Q05397); assay: PTK2 protein binding on printed compound slides – biochemical, small-molecule microarray, 635/667 nm fluorescence, BSA, DTT, primary screen (AID 1130); settings: 635 nm fluorescence, higher = more signal;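 note: composite of spot emission at 667 nm and signal to noise over triplicate slides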
[12] = tested on: Fibrinogen (Alexa647-labelled); assay: Alexa647-fibrinogen binding to printed small molecules – biochemical, small-molecule microarray, 635/667 nm fluorescence, artefact control for SMM control-protein annotation, profiling panel (AID 1131); settings: fibrinogen-A647 binding fluorescence, higher = more signal;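 note: z-score merges 667 nm fluorescence with per-spot signal-to-noise over triplicate slides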
[13] = target: Follistatin (Homo sapiens) (UniProt P19883); assay: FST protein binding to printed compounds – biochemical, small-molecule microarray, 635/667 nm fluorescence, primary screen (AID 1132); settings: 635 nm fluorescence, higher = more signal
[14] = target: Fibroblast growth factor 2 (Homo sapiens) (UniProt P09038); assay: basic fibroblast growth factor binding to printed compounds – biochemical, small-molecule microarray, 635/667 nm fluorescence, primary screen (AID 1133); settings: FGF2, fluorescence 635/667, higher = more signal
[15] = JC-1 mitochondrial potential readout, lung cancer cells – cell-based, A549, JC-1 fluorescence, basal, 24 h, 100 nL, profiling panel (AID 1138); settings: higher = more signal;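 note: A549 lung adenocarcinoma cells under basal conditions with no added stimulus; test concentration not given here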
Lefty1 = Lefty1 protein binding to printed compounds – biochemical, small-molecule microarray, 635/667 nm fluorescence, primary screen (AID 1139); settings: fluorescence 635/667, higher = more signal
[16] = tested on: wheat germ agglutinin (Triticum aestivum), Alexa647-labelled; assay: Alexa647-WGA lectin binding to printed small molecules – biochemical, small-molecule microarray, 635/667 nm fluorescence, artefact control for SMM control-protein annotation, profiling panel (AID 1140); settings: WGA-A647 binding, 635 nm fluorescence, higher = more signal;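 note: score merges 667 nm feature emission with signal to noise over triplicate slides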
[17] = target: Luciferin 4-monooxygenase (Photinus pyralis) (UniProt P08659); assay: inhibition of purified Photinus pyralis luciferase – biochemical, luminescence, purified enzyme, 2006 set, primary screen (AID 1141); settings: purified firefly luciferase, SteadyGlo luminescence, 30 min; higher = more signal, called active from +8 up or from −8 down;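 note: cell-free assay with purified firefly luciferase at 100 ng per well in PBS; test concentration not given here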
Luciferin 4-monooxygenase (Photinus pyralis), sequence (P08659 whole entry, looked up): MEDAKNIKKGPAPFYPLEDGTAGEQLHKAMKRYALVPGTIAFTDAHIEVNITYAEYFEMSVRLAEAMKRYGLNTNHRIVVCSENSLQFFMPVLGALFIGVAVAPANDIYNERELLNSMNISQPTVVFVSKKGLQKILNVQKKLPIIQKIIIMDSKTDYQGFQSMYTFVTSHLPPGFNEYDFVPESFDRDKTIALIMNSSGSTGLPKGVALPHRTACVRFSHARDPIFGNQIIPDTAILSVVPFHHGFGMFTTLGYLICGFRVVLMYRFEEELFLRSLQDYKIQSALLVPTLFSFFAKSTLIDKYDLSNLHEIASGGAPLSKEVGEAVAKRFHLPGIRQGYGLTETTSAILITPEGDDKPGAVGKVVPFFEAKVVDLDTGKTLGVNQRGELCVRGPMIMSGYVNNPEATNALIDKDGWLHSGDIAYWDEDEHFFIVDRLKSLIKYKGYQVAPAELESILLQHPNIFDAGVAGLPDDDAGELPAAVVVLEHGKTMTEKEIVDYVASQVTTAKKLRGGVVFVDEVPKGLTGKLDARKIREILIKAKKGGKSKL

Focal adhesion kinase 1 (Homo sapiens), sequence (Q05397 whole entry, looked up): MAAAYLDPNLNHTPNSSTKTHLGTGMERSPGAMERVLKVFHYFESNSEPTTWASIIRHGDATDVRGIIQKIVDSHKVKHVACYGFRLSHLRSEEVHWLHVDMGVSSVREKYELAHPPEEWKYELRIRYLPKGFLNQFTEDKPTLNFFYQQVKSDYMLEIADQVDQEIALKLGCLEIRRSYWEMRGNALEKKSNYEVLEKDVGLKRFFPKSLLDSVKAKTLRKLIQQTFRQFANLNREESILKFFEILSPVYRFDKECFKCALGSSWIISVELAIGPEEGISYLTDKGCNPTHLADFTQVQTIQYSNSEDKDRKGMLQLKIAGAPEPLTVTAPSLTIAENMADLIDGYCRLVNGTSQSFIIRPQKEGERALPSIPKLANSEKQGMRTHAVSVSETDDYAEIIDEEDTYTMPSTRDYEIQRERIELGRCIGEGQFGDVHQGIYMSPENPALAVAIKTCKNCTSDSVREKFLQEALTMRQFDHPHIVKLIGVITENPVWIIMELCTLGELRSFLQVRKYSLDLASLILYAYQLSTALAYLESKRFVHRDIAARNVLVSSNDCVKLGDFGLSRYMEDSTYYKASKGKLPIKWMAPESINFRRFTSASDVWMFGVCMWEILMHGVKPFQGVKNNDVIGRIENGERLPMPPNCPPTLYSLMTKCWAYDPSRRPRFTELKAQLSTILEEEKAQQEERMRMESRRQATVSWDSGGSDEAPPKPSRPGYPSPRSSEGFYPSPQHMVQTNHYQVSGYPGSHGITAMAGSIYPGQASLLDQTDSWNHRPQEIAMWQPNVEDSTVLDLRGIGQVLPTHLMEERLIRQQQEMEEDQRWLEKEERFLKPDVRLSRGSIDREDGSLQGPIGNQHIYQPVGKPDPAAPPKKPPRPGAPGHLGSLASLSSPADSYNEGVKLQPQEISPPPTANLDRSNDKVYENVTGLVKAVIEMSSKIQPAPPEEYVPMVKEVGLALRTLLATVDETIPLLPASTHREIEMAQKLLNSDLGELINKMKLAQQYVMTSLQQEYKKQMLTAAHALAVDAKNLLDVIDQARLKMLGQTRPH
Follistatin (Homo sapiens), sequence (P19883 whole entry, looked up): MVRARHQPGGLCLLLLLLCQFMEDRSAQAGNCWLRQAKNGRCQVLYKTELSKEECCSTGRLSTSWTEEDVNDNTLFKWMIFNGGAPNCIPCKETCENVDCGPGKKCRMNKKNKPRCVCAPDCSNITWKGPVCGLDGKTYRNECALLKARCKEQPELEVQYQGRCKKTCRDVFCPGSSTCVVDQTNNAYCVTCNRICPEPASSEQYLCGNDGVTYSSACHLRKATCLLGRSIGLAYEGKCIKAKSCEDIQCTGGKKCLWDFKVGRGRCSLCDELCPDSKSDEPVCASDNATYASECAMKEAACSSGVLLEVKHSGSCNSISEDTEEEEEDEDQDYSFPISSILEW
Concanavalin-A (Canavalia ensiformis), sequence (P02866 whole entry, looked up): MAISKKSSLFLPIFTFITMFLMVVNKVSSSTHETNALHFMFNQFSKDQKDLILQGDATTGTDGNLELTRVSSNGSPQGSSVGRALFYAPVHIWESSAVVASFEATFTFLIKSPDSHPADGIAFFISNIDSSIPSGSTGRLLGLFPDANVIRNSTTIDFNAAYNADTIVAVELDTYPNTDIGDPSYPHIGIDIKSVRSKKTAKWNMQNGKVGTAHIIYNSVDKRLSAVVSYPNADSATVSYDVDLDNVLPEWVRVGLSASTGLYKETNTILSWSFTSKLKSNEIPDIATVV
Fibroblast growth factor 2 (Homo sapiens), sequence (P09038 whole entry, looked up): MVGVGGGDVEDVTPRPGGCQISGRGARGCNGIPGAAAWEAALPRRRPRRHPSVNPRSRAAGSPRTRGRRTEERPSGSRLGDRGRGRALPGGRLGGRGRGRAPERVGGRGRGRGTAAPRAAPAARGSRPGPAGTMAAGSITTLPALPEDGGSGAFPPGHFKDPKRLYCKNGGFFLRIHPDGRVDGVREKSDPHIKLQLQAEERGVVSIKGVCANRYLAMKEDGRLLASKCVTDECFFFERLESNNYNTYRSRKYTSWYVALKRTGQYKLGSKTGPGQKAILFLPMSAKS
Albumin (Bos taurus), sequence (P02769 whole entry, looked up): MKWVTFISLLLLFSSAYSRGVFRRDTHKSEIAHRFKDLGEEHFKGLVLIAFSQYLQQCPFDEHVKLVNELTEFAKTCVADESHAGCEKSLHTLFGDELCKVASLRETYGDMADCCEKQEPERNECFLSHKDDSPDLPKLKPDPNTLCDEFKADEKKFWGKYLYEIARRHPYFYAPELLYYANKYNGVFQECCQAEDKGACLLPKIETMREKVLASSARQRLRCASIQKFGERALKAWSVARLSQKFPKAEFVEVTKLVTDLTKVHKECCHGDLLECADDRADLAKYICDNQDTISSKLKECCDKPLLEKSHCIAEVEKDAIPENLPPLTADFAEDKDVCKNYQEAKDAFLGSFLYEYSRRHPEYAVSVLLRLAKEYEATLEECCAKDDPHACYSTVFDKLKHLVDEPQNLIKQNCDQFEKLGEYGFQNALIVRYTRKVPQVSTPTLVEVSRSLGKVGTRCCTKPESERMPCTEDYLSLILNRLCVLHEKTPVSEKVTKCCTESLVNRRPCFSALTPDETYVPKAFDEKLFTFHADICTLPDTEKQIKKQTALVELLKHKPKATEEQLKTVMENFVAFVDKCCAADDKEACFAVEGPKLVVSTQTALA

SMILES	composite z-score (Albumin (Bos taurus))	composite Z-score [1]	composite z-score [2]	composite z-score [3]	composite z-score [4]	composite z-score [5]	composite z-score [6]	composite z-score (Sam68 (KHDRBS1))	composite z-score [7]	composite z-score [8]	composite z-score [9]	composite z-score [10]	composite z-score [11]	composite z-score [12]	composite z-score [13]	composite z-score [14]	z-score [15]	composite z-score (Lefty1)	composite z-score [16]	z-score [17]
COC(=O)C1=C(C)N(Cc2ccccc2)C2=C(C(=O)c3ccccc3)[C@H](c3ccccc3)[C@@](O)(C(=O)OC)C(=O)N2[C@@H]1c1ccccc1	0.388 and 0.0897	-0.174 (inactive) and -0.441 (inactive)	0.177 and -0.0265	0.0929 and -0.171	0.0303 and -0.0063	-0.224 and 0.306	0.0568 and 0.016	0.928 and 0.821	0.275 and 0.455	0.914 and 0.37	0.326 and -0.476	0.477 and 0.778	0.0825 and 1.11	0.435 and -0.0657	0.526 and 0.424	0.442 and 0.433	0.722 and 0.241	0.571 and 0.636	0.419 and -0.0152	-1.49 (inactive) and -0.0191 (inactive)
CCOC(=O)C[C@H]1[C@H](OC(=O)c2ccccc2-c2ccccc2)[C@@H](NC(=O)c2ccccc2)c2cc(OCCCO)ccc2N1C(=O)c1ccc2ccccc2n1	0.369 and 0.645	0.095 (inactive) and 0.291 (inactive)	0.0223 and 0.228	-0.0073 and -0.0357	0.348 and 0.0749	0.25 and 0.958	0.0741 and 0.356	0.443 and 1.2	0.243 and 0.175	0.436 and 1.04	0.861 and 1.4	0.547 and 0.311	-0.0011 and 0.466	0.0271 and 0.432	0.41 and 1.12	0.566 and 0.845	1.1 and 0.202	0.513 and 0.934	0.692 and 0.31	-0.233 (inactive) and -0.818 (inactive)
C=C[C@@H](C)[C@@H](O)c1ccc(O)c2ccccc12	-0.154 and -0.436	-0.014 (inactive) and 0.196 (inactive)	-0.413 and -0.52	-0.232 and -0.193	0.0119 and 0.72	-0.024 and 0.351	-0.237 and -0.0579	-0.785 and -0.587	-0.0684 and 0.351	-0.419 and -0.81	-0.46 and 0.408	-1.07 and -0.498	-0.221 and -0.422	-1.54 and 0.509	0.105 and 0.431	-0.162 and -0.329	0.287 and -0.728	-0.863 and -0.286	-1.19 and 0.506	-1.48 (inactive) and -0.181 (inactive)
CO[C@@H]1C=CCC(=O)N2CCC[C@H]2C(=O)OC[C@H](C)C(=O)OC[C@H]1C	0.987	0.392 (inactive)	-0.0077	0.012	0.403	-0.555	-0.795	0.216	1.01	-0.607	0.761	-0.624	0.0548	-1.04	1.23	0.109	1.54	0.864	0.508	-1.87 (inactive)
COC(=O)C1=C(C)N(Cc2ccccc2)C2=C3C(=O)N(C)C(=O)[C@@H]3[C@@](O)(C(=O)OC)C(=O)N2[C@@H]1c1ccccc1	0.0056 and 0.0685	0.204 (inactive) and -0.12 (inactive)	0.134 and -0.101	-0.151 and -0.0619	0.422 and -0.123	-0.332 and -0.0088	1.36 and 0.499	-0.239 and 0.267	0.37 and 0.38	0.17 and 0.178	0.21 and -0.0385	0.311 and 0.614	0.128 and 0.276	0.269 and 0.335	0.355 and 0.223	0.55 and 0.24	0.286 and 0.239	-0.0227 and 0.627	0.129 and -0.0358	-0.598 (inactive) and -2.38 (inactive)
